High-throughput results (PubChem)
Only some compounds are listed: those with a hit (about 1.8% of all), similar ones and a draw of the others.
PHOSPHO1 block – PubChem AID 1565; inhibition, % at 13.3 µM; 290,000 tested, 1.1% active; Phosphoethanolamine/phosphocholine phosphatase (Homo sapiens), Q8TCT1; recombinant PHOSPHO1, absorbance phosphatase assay; in the data active means inhibition above about 60%
Target sequence (Q8TCT1 whole entry, looked up): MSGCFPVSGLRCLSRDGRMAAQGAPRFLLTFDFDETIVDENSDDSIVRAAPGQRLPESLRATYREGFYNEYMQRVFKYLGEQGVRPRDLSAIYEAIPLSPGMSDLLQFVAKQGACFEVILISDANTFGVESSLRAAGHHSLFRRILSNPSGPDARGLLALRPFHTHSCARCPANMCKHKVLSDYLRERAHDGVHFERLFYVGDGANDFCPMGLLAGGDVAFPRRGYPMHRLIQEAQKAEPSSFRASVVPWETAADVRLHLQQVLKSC
NadD block – inhibitors of S. aureus NadD, primary screen, biochemical, colorimetric, uHTS. purified NadD enzyme, colorimetric absorbance read-out. inhibition, % at 20 µM. 360,000 tested, 0.78% active; in the data active means inhibition above about 26%
UBC9 SUMO inh – inhibitors of in vitro SUMOylation cascade, primary screen, biochemical, HTRF, uHTS | SUMO-conjugating enzyme UBC9 (Homo sapiens), P63279 | HTRF SUMOylation assay, SAE1/SAE2 + UBC9 | inhibition, % at 35 µM | 290,000 tested, 0.36% active; in the data active means inhibition above about 50%, passing the limit was not always enough; inconclusive means no clear call, values can overlap the other calls
Target sequence (P63279 whole entry, looked up): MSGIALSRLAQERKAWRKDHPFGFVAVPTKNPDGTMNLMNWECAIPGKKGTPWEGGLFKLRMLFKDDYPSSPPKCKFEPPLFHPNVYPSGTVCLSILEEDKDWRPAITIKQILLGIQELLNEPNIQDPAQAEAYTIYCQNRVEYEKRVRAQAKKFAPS
pCIP destab – p/CIP-EGFP fusion destabilizers, primary screen, fluorescence, F442A cells; Q05BA5; 16 h; decrease of EGFP signal, % at 10 µM; 290,000 tested, 0.01% active;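 active means EGFP signal decrease of at least 30% at 10 µM or well 3 SD below plate mean, unless failing retest; inactive means the rest, including hits failing retest or dose response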
NadD conf – inhibitors of S. aureus NadD, confirmation, biochemical, colorimetric, single concentration. shares compounds with NadD block. purified S. aureus NadD, colorimetric enzyme assay. inhibition, % at 20 µM. 2,000 tested, 13% active. AID 624309, 2012; in the data active means inhibition mostly above about 42%, no sharp cut-off; inactive means mostly below about 42%
Each line names hits and unclear results; the compound was inactive in the other large screens (follow-up assays come after a bar, where shown).

Cc1ccc(CNC(=O)CN2C(=O)NC3(CC(C)CC(C)(C)C3)C2=O)cc1 (centres undefined)	none (no result: PHOSPHO1 block, UBC9 SUMO inh, pCIP destab)
Cc1cc(-c2nn3c(-c4ccccc4)nnc3s2)c2ccccc2n1	none
COc1ccc(S(=O)(=O)CC(=O)c2cc3cc(Br)ccc3oc2=O)cc1	none
COC(=O)c1ccc(Cn2c(C)c(C(=O)NCc3ccco3)sc2=O)o1	none (no result: PHOSPHO1 block, UBC9 SUMO inh, pCIP destab)
COc1cccc(Nc2ccccc2C(=O)O)c1	none
Cc1cc(O)c(Sc2ccc(Cl)cc2)c(=O)[nH]1	none (no result: PHOSPHO1 block, UBC9 SUMO inh, pCIP destab)
COc1ccc(C(c2nnnn2C2CCCC2)N2CCN(C(=O)c3ccco3)CC2)cc1OC (centres undefined)	none
COc1ccc(/C=N/NC(=O)Cc2csc(Nc3cccc(C(F)(F)F)c3)n2)c(OC)c1	NadD block 33 | NadD conf inactive
COc1ccc(-c2n[nH]c(=S)n2/N=C/C=C/c2ccccc2OC)cc1	none
Cn1cnnc1SC/C(O)=C(\C#N)c1nc2ccccc2[nH]1	none
CC1(C(=O)NS(=O)(=O)C2CC2)CCN(C(=O)c2cccc(OC(F)(F)F)c2)C1 (centres undefined)	none (no result: PHOSPHO1 block, UBC9 SUMO inh, pCIP destab)
Clc1cccc(Cc2c(-c3ccco3)nc3ccc(Br)cn23)c1	NadD block 41 (no result: PHOSPHO1 block, UBC9 SUMO inh, pCIP destab) | NadD conf inactive
c1ccc(-c2cc(-c3nn4c(-c5ccco5)nnc4s3)c3ccccc3n2)cc1	NadD block 47 | NadD conf inactive
COc1ccc(NC(=O)c2cc(C3CCCCN3C(=O)C3CCCCC3)on2)c(C)c1 (centres undefined)	none (no result: PHOSPHO1 block, UBC9 SUMO inh, pCIP destab)
COc1ccc(C2=NN(C(=O)COC(=O)c3ccc(NC(=O)CC#N)cc3)C(c3ccco3)C2)cc1 (centres undefined)	NadD block 37.3 (no result: PHOSPHO1 block, UBC9 SUMO inh, pCIP destab) | NadD conf inactive
O=C(/C=C/c1ccc(F)cc1)NC(=S)NNC(=O)[C@H]1C[C@@H]1c1ccccc1	NadD block 40 | NadD conf inactive
CCCNC(=O)Cn1c(=O)/c(=C\c2ccc(-c3cccc([N+](=O)[O-])c3)o2)s/c1=C\C(=O)C(C)(C)C	NadD block 35 | NadD conf inactive
NC(=O)c1c(N)sc2c1CCC2	none
CC[C@]12c3[nH]c4cc(-c5ccco5)ccc4c3CCN1C(=O)[C@@H](CC(=O)NCCC1=CCCCC1)C[C@@H]2C(=O)N1CCN(C(=O)c2ccco2)CC1	NadD block 33 (no result: PHOSPHO1 block, UBC9 SUMO inh, pCIP destab) | NadD conf inactive
Cc1cc(C(=O)N/N=C/c2cc(Br)ccc2OC(=O)c2ccccc2Cl)n[nH]1	NadD block 35 | NadD conf inactive
C=CCn1c(COc2ccccc2)nnc1SCc1ccc(C#N)cc1	none
CCC(C)n1c(=O)c(C(=O)Nc2ccccc2S(N)(=O)=O)c(O)c2ccccc21 (centres undefined)	NadD block 33 | NadD conf 64
O=S1(=O)CC(N2CCCC2)CN1Cc1cn(Cc2ccc(Cl)cc2)nn1 (centres undefined)	none (no result: PHOSPHO1 block, UBC9 SUMO inh, pCIP destab)
Cc1cccc(NC(=O)C2CCN(S(=O)(=O)c3cccc4nsnc34)CC2)n1	none
CCc1ccccc1N1CSC2=C(C#N)C(c3cc(OC)c(OC)cc3OC)CC(=O)N2C1 (centres undefined)	none
CC(C)C[C@H]1CN([C@@H](Cc2ccc(O)cc2)CN2CCC[C@@H]2CN2C(=S)NC[C@@H]2Cc2ccccc2)C(=S)N1CCc1ccccc1	NadD block 32 (no result: PHOSPHO1 block, UBC9 SUMO inh, pCIP destab) | NadD conf inactive
Cc1ccccc1-c1cn(-c2ccccc2)c(=S)[nH]1	none
CCCNC(=O)C1(C)CCN(C(=O)COc2ccc(Cl)cc2Cl)C1 (centres undefined)	none (no result: PHOSPHO1 block, UBC9 SUMO inh, pCIP destab)
O=C(Nc1cccc(C(F)(F)F)c1)C1Cc2c(-c3ccccc3Oc3ccccc3)ccnc2O1 (centres undefined)	none (no result: PHOSPHO1 block, UBC9 SUMO inh, pCIP destab)
Cc1cccc(C)c1Nc1nnc(SC/C(O)=C(\C#N)c2nc3ccccc3[nH]2)s1	NadD block 31.9 | NadD conf 68.9
CCOc1ccc(-c2csc(/C(C#N)=C\c3ccc(O)c([N+](=O)[O-])c3)n2)cc1	NadD block 48 | NadD conf inactive
COc1ccccc1Cc1c(-c2ccco2)nc2cc(C)c(Br)c(C)n12	NadD block 60 (no result: PHOSPHO1 block, UBC9 SUMO inh, pCIP destab) | NadD conf inactive
Cc1cc(-c2csc(N)n2)c(C)n1C	PHOSPHO1 block 86, NadD block 75 | NadD conf inactive
Cc1cc(-c2csc(NC(=O)c3ccc(C#N)cc3)n2)c(C)n1Cc1ccccc1	NadD block 34 | NadD conf inactive
Cn1c(=O)c2cc(NC(=S)NC3CC3)ccc2n1C/C=C/c1ccccc1	none (no result: PHOSPHO1 block, UBC9 SUMO inh, pCIP destab)
Cc1cc(O)c(-c2n[nH]c3c2C(c2cccc(O)c2)N(Cc2cccnc2)C3=O)cc1Cl (centres undefined)	NadD block 46 | NadD conf inactive
S=c1[nH]nc(-c2cc(-c3ccccc3)n[nH]2)n1/N=C/c1ccc(Cl)cc1	NadD block 26.3 | NadD conf inactive
CC(C)CN(C(=O)CSc1n[nH]c(-c2cccs2)n1)C1CCS(=O)(=O)C1 (centres undefined)	none (no result: PHOSPHO1 block, UBC9 SUMO inh, pCIP destab)
COc1cc(OC)c(N(C)S(=O)(=O)c2cccc(C(=O)Nc3nnc(C4CC4)s3)c2)cc1Cl	NadD block 32.4 | NadD conf inactive
Cc1ccc(NC(=O)c2nc(S(=O)(=O)Cc3ccccc3C)ncc2Cl)cc1C	none
COc1cc(NC(=O)[C@H](C)NC(=O)N2CCn3c2nc2ccccc23)cc(OC)c1	none
CC(C)Cn1c(=O)c(C(=O)Nc2ccccc2S(N)(=O)=O)c(O)c2ccccc21	NadD block 33 | NadD conf 65
COc1ccc(NC(=O)C[C@H]2C(=O)N(C3CCCCC3)C[C@@H]2c2ccccc2)cc1	none (no result: PHOSPHO1 block, UBC9 SUMO inh, pCIP destab)
Cc1ccc(-c2csc(/C=C3\SC(C)C(=O)N3CC(=O)Nc3ccccc3F)n2)cc1 (centres undefined)	NadD block 32 | NadD conf inactive
CCCCC(=O)NC(c1ccc(Cl)cc1Cl)c1ccc2cccnc2c1O (centres undefined)	none
Cc1cc(C)cc(NC(=O)C2COc3ccccc3O2)c1 (centres undefined)	none (no result: PHOSPHO1 block, UBC9 SUMO inh, pCIP destab)
COc1ccc(Nc2nnc(SC(C(=O)Nc3cc(C)ccc3C)c3ccccc3)s2)cc1 (centres undefined)	none
CCOC(=O)C1=C(C)N=c2sc(=Cc3cc(Cl)c(OCC(=O)O)c(Cl)c3)c(=O)n2C1c1cccc(OC)c1 (centres undefined)	NadD block 34 (no result: PHOSPHO1 block, UBC9 SUMO inh, pCIP destab) | NadD conf 52
CC(C)C[C@H]1CN([C@@H](Cc2ccc(O)cc2)CN2CCC[C@@H]2CN2C(=O)C(=O)NC[C@@H]2Cc2ccccc2)C(=O)C(=O)N1CC1CCCCC1	NadD block 30.7 (no result: PHOSPHO1 block, UBC9 SUMO inh, pCIP destab) | NadD conf inactive
O=C(Nc1ccc(Nc2ccccc2)cc1)c1cccc(F)c1	none
Nc1nc(NCc2ccco2)nc(N2CCCCC2)c1[N+](=O)[O-]	none
COc1ccc(C)cc1-n1c(SCC(=O)Nc2cc(C)on2)nc2sc(C)c(C)c2c1=O	NadD block 36 | NadD conf inactive
Cc1cccc(Nc2nnc(SC/C(O)=C(\C#N)c3nc4ccccc4[nH]3)s2)c1C	NadD block 45.2 | NadD conf inactive
